From PubChem BioAssay
CHO-K1 Ca ag – counter-screen for M1 agonists: effect in parental CHO-K1 cells; Fluo-8 calcium fluorescence; scaled to maximal ATP response, vehicle zero; activation, % at 3 µM; 360,000 compounds, 0.48% hits; AID 602248, 2012; in the data active means activation above about 15%;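 further: untransfected CHO-K1 host cells lacking M1 receptor as counterscreen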
CHO-K1 Ca antag – M1 antagonist counterscreen hit in parental CHO-K1 cells; inhibition, % at 3 µM; AID 602250; 360,000 compounds, 0.6% hits; ATP-induced calcium, Fluo-8 fluorescence;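 active means inhibition above a per-plate cutoff, the plate's mean sample inhibition plus 3 SD, cut at about 24% in these data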;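 further: 0% = DMSO plus EC80 ATP and 100% = DMSO alone without ATP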
CHRM1 antagonist – human M1 muscarinic receptor antagonists, primary screen, CHO-K1 cells, Fluo-8 calcium fluorescence, 1536-well; inhibition, % at 3 µM; Muscarinic acetylcholine receptor M1 (Homo sapiens), P11229; CHO-K1 hM1, ACh EC80 antagonist; 360,000 compounds, 1.3% hits;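 active means percent inhibition above its own plate's cutoff, namely the mean of that plate's compound wells plus 3 SD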;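 further: peak over basal fluorescence ratio during 140 s after agonist addition; 0% = ACh EC80 plus DMSO and 100% = DMSO alone without agonist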
Target sequence (P11229 whole entry, looked up): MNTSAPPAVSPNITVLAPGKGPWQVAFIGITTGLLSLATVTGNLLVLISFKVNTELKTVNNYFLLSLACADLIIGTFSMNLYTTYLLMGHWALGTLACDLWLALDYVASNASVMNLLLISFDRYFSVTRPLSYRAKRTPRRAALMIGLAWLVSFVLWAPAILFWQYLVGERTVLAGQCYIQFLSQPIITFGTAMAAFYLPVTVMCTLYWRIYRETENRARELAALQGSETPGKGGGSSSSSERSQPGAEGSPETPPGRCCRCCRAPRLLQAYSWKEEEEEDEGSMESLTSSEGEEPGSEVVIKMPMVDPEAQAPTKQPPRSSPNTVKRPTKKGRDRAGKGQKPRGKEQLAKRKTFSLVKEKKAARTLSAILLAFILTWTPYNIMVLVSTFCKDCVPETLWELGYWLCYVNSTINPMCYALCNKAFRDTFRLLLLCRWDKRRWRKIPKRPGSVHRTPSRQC
CHRM1 PAM – human M1 muscarinic receptor positive allosteric modulators, primary screen, CHO-K1 cells, Fluo-8 calcium fluorescence, 1536-well | Muscarinic acetylcholine receptor M1 (Homo sapiens), P11229 | CHO-K1 hM1, ACh EC20; 0% = ACh EC20, 100% = maximal ACh | activation, % at 3 µM | 360,000 compounds, 0.088% hits; in the data active means activation above about 19%, passing the limit was not always enough
M1 PAM parental – nonselective calcium activators in parental CHO-K1 cells, primary screen, counter-screen for M1 PAM project, cell-based, Fluo-8 calcium fluorescence, full deck, 1536-well | ATP EC20; 0% at ATP EC20, 100% at ATP max | activation, % at 3 µM | 360,000 compounds, 0.02% hits | AID 602247, 2012;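 active means activation above the run cutoff, the mean activation of all test compounds plus 3 SD, cut at about 40% in these data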;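 further: peak over basal fluorescence ratio in a 140 s read after ATP addition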
CHRM1 agonist – human M1 muscarinic receptor agonists, primary screen, Fluo-8 calcium fluorescence, CHO-K1 cells, HTS | CHO-K1 hM1, agonist mode; 0% DMSO, 100% acetylcholine EC100 | activation, % at 3 µM | 360,000 compounds, 0.33% hits | AID 588814, 2011;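 active means activation above the run's mean compound activation plus 3 SD, cut at about 16% in these data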;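 further: peak over basal fluorescence ratio within a 140 s kinetic read after compound addition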
* = called active by the depositor. In the library only some 2.3% were active in any assay of this set; here they are far more common.

SMILES	CHO-K1 Ca ag	CHO-K1 Ca antag	CHRM1 antagonist	CHRM1 PAM	M1 PAM parental	CHRM1 agonist
COc1ccc(CCN2C(=O)CC(N3CCN(S(=O)(=O)c4ccccc4)CC3)C2=O)cc1OC (centres undefined)	1	-23	-8	6	23	-2
Brc1ccc(-c2nn3c(-c4ccco4)nnc3s2)o1	0	25*	-7	7	-6	-7
COc1ccc(C2=NS(=O)(=O)N(C)C(C(=O)N(C)Cc3ccccc3)=C2)cc1OC	7	-6	-11	-7	24	-5
CCOC(=O)C1(C)CCN1C(=O)c1cc(C)n(C(C)(C)C)n1 (centres undefined)	0	13	-21	11	1	-2
CC1CCCCN1CC(=O)Nc1ccc(Oc2ccccc2)cc1 (centres undefined)	1	-5	69*	-25	16	-6
CCCc1nnc(NC(=O)CCC(=O)N2CCN(Cc3ccc(OC)c(F)c3)CC2)s1	3	-15	49*	-21	-8	-4
O=C(Nc1ccncc1)Nc1cccc(C(F)(F)F)c1	14	23	7	-3	-20	8
CN1CCN(CC(=O)Nc2c(C(=O)c3ccccc3)oc3ccccc23)CC1	2	-13	60*	-38	4	-14
COc1ccc(S(=O)(=O)N(C)[C@H]2C[C@H]3c4cc(N5CCN(C)CC5)ccc4CCN3C(=O)[C@H]2[C@H](C)O)cc1	0	13	15	-6	-6	-6
C[C@@]12C(=O)Nc3cc(Cl)ccc3C(=O)N1[C@H]1c3cc(Cl)ccc3OC[C@@H]1[C@@H]2c1ccccc1	0	-11	-4	-1	9	-5
Cc1c(C(=O)NCc2ccc(C(F)(F)F)cc2)sc(=O)n1Cc1cccc(F)c1	23*	16	39*	-3	14	37*
COC(=O)c1cccc(NC(=S)Nc2ccc(Cl)c(Cl)c2)c1	8	26*	14	-6	-18	5
COc1ccc(CNC(=O)Cn2cc([N+](=O)[O-])cn2)cc1	-1	57*	-8	8	-16	-2
Clc1cccc(CN2CCSCC2)c1Cl	0	6	-17	8	2	-3
O=C(COC(=O)c1ccc(Cl)c(S(=O)(=O)N2CCCCC2)c1)NCCc1ccccc1	0	25*	-9	12	-24	3
C=CCN1C(=O)NC(c2ccc(OC)cc2)(C(F)(F)F)S/C1=C(\C#N)c1nnc(N2CCOCC2)n1-c1ccccc1 (centres undefined)	3	-10	-8	5	25	19*
S=C(NCCc1ccccc1)Nc1ccccc1Cl	0	-4	-7	-1	8	-11
COc1ccc(C(=O)C2CCCN(Cc3ccc4c(c3)OCCO4)C2)cc1F (centres undefined)	2	-13	12	-20	13	-6
CN1CCN(C2=Cc3cc(Cl)ccc3Sc3cc(F)ccc32)CC1	2	0	82*	-25	25	-5
CCC(C)[C@H](NC(=O)N1CCn2c1nc1ccccc12)C(=O)NCCc1ccc(OC)c(OC)c1 (some centres undefined)	1	-16	-11	10	13	-2
O=C(Nc1ccc(-n2ccc(C(F)(F)F)n2)cc1)Nc1cccc(Cl)c1	15	30*	45*	-19	-25	4
C=CC[C@@H](CC(=O)NCCO)C(=O)NC[C@H](OC(=O)[C@@H](CC=C)Cc1ccc(F)cc1)c1ccccc1	9	0	53*	-31	-2	-5
Cc1ccc(C)c(N/C(N)=N/c2nc(C)cc(C)n2)c1	27*	35*	15	-21	-13	10
C=CCSc1nc2sc(C)c(C)c2c(=O)[nH]1	0	2	39*	-20	-1	-10
Cc1cc(NC(=O)COC(=O)CNS(=O)(=O)c2c(F)cc(F)cc2Br)no1	2	-4	3	-1	7	0
CCc1nonc1NC(=O)c1oc2ccc(C)cc2c1C	0	1	45*	-9	-6	-5
